Screening data from PubChem BioAssay.
Many of the other results were omitted from the sample, so hits are more common in it than they were.
CHX counter: counter-screen hit for Shiga toxin inhibitors, cycloheximide; AID 2314; cell reporter, cycloheximide protein synthesis inhibition counterscreen; 300,000 tested, 12% active; max response, %; in the data active = max response mostly above about 13%, no sharp cut-off; inactive = mostly below about 14%; also: read at 38.3 µM for the half of the compounds with a filed dose; 0% is about no effect
TbPYK inhibitor: blocks Trypanosoma brucei pyruvate kinase | Q57TT1 | TbPYK enzyme, Kinase-Glo Plus ATP luminescence, 45 min | Potency, µM (titrated, usually from 76.8 µM), inactives show at the top dose activity, negative = inhibition, hits mostly inhibitors | 410,000 tested, 0.12% active; also: potency is read from the fitted curve at half-maximal effect; % is scaled to controls: 0 for no effect and ±100 for the full control effect; nearly all actives have a fitted effect of over 50% in size
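Assay buffer: 50 mM TEA pH 7.2, 100 mM KCl, 10 mM MgCl2, 0.05% BSA, 0.01% Tween-20. Pyruvate kinase from T. brucei plus substrate met compound, then ADP (130 uM final). Luminescence was read post 45 min RT.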
Giardia FBPA inh: Giardia lamblia aldolase inhibition. A8B2U2. purified Giardia FBPA. Potency, µM (series often up to 59.6 µM), without a hit: at the highest dose activity, negative = inhibition, hits mostly inhibitors. 290,000 tested, 0.71% active. AID 2451; also: potency is read from the fitted curve at half-maximal effect; % is scaled to controls: 0 for no effect and ±100 for the full control effect; nearly all actives have a fitted effect of over 55% in size
Target sequence (A8B2U2 whole entry, looked up): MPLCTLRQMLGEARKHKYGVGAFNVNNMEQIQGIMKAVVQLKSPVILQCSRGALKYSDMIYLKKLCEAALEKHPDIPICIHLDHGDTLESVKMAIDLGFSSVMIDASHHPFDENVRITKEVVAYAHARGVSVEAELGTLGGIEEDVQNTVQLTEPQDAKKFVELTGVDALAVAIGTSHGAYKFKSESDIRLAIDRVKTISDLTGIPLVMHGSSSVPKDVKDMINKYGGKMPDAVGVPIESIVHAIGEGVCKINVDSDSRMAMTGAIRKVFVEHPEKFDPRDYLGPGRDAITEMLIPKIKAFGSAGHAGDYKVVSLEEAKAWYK
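40 nM FBPA preincubated 10 min at RT with compound (up to 57.5 uM final), then substrate plus GAPDH/TPI/NAD/arsenate coupling and diaphorase/resazurin added. Fluorescence read after 20 min at RT, 525/598 nm.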
Sm TGR block: inhibitors of Schistosoma mansoni thioredoxin glutathione reductase | Q962Y6 | purified TGR, DTNB reduction, TNB absorbance 405 nm | Potency, µM (titrated, usually from 114 µM), for the others: top-dose activity change, negative = inhibition, usual class: inhibitors | 360,000 tested, 3% active | AID 485364; also: potency is read from the fitted curve at half-maximal effect; % is scaled to controls: 0 for no effect and ±100 for the full control effect; nearly all actives have a fitted effect of over 60% in size
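First, TGR (20 nM dispensed) and NADPH were mixed with compound. Second, a 15 min room-temperature incubation followed. Third, further NADPH and then DTNB were added to start the reaction. Finally, TNB absorbance was monitored kinetically.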
LmPK inh: inhibitors of Leishmania mexicana pyruvate kinase. purified LmPK, Kinase-Glo ATP luminescence, 1 h. Potency, µM (doses to about 57.5 µM), without a hit: top-dose activity change, negative = inhibition, most hits filed as inhibitors. 290,000 tested, 0.37% active; also: potency is read from the fitted curve at half-maximal effect; % is scaled to controls: 0 for no effect and ±100 for the full control effect
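In 50 mM imidazole pH 7.2 with 7 mM MgCl2, LmPK (0.1 nM) turned over PEP (0.5 mM) and ADP (0.1 mM) for 1 h at room temperature. Luciferase read-out of ATP.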
Shiga toxin inh: Shiga toxin inhibition; Vero cells, Shiga toxin protein synthesis inhibition reporter; inhibition, % at 38.7 µM; 290,000 tested, 9.2% active; AID 2315; in the data active = inhibition mostly above about 28%, no sharp cut-off; inactive = mostly below about 43%; also: 0% is about no effect
* hit, by the source's call; u = inconclusive; x = not tested or not shown. Unless noted, calls follow the shape of the dose curve; as a rule, active = well fitted curve in the direction sought with a large enough effect; inconclusive = small, poorly fitted or top-dose-only effect, or another doubt; inactive = no such curve, though single readings can be large; an effect the other way counts as inactive or inconclusive.

SMILES	CHX counter	TbPYK inhibitor	Giardia FBPA inh	Sm TGR block	LmPK inh	Shiga toxin inh
COc1cc(OC)cc(C(=O)Nc2ccc3c(c2)OCCO3)c1	25.7*	u	-3.5%	-16.8%	u	x
Cc1ccc(Cl)cc1NC(=O)C(=O)N/N=C/c1ccc2c(c1)OCO2	-3.1	1.3%	x	-3.0%	-9.4%	-11.2
CCN(CC)C(=O)c1ccc(COc2ccccc2Cl)cc1	19.5	3.0%	2.9%	3.4%	13.3%	48.1*
CCc1noc(C)c1C(=O)N1CCN(S(=O)(=O)c2ccc(Cl)s2)CC1	x	-11.6%	x	-6.2%	x	x
Cc1nc(NCCc2ccccc2)sc1C(=O)N(C)C	36.5*	-5.9%	-3.8%	-7.4%	0.0%	57.6*
O=c1c2cc(-c3ccccc3)sc2ncn1/N=C/c1ccco1	36.8*	5.0%	0.5%	9.6%	-4.5%	83.2
C(=N\Nc1nncc2ccccc12)/c1ccccc1	50.4*	-0.6%	-10.2%	6.1%	u	73.4*
Cc1ccc(NC(=O)c2cncc(Br)c2)cc1S(=O)(=O)N(C)C	38.0*	-7.0%	-9.4%	-2.9%	-1.6%	99.0*
O=C(c1ccco1)N1CCN(C(=O)c2cnn(-c3ccc(F)cc3)c2-n2cccc2)CC1	x	-6.9%	x	x	x	x
C/C(N)=C(/C#N)C(=O)CSc1nc(-c2ccccc2)c(-c2ccccc2)o1	17.0	-2.1%	-6.3%	8.6%	0.2%	-6.9
CC(=O)c1ccc(NC(=O)CCc2c(C)nn(-c3ccc(N4CCOCC4)nn3)c2C)cc1	44.3*	-23.2%	8.3%	2.0%	-6.6%	39.7*
CN(C1CCCCC1)S(=O)(=O)c1ccc2c(c1)c(=O)c(C(=O)NCCc1ccccc1)cn2C	x	9.4%	x	0.9%	x	x
CSc1ccccc1NC(=O)Nc1cccc2ccccc12	8.7	6.9%	x	-0.5%	-2.0%	-6.1
O=C(NNC(=S)Nc1ccccc1Cl)c1ccccc1Cl	-2.3	-8.4%	x	-1.3%	-3.8%	-7.6
COc1ccc2c(c1OC)C(=O)N(c1ccccn1)C2	51.7*	-12.6%	0.6%	-24.5%	-23.2%	139.0*
O=C(OCc1ccc(Cl)cc1)c1cccnc1Cl	17.7*	4.1%	-2.0%	0.3%	-3.6%	55.1
CC(OC(=O)[C@@H]1CCCN1C(=O)c1cccs1)C(=O)Nc1cccc([N+](=O)[O-])c1 (some centres not stated)	x	-7.7%	x	x	x	x
COC(=O)c1cccc(NC(=O)C2CCN(S(=O)(=O)Cc3ccccc3)CC2)c1C	x	-4.9%	x	1.7%	x	x
CC1CCC(NC(=O)Nc2cccs2)CC1 (configuration not stated)	24.0*	-7.7%	-0.6%	-21.2%	5.8%	43.9*
O=C(O)c1ccc(N/N=C/c2cc3c(cc2[N+](=O)[O-])OCO3)cc1	17.4	-13.4%	4.1%	-4.2%	-3.5%	42.2*
Cc1ccc(N2C(=O)/C(=C\c3ccco3)SC2=S)cc1	21.4	-7.5%	-29.7%	-32.6%	8.3%	63.9*
Cc1cccc(C(=O)NCC(=O)N2CCCC2)c1	12.4*	-3.1%	x	-14.5%	-5.9%	49.2*
COC(=O)c1ccc(CSc2nnc(SCc3ccc(C(=O)OC)o3)s2)o1	-2.5	-16.8%	-1.5%	u	1.0%	-10.4
O=C(NCc1ccccn1)c1c(-c2ccccc2)sc2ccccc12	x	-3.8%	x	x	x	x
O=C(Nc1ccc2c(c1)OCO2)c1cc(C2CCCN(C(=O)C3CCCCC3)C2)on1 (configuration not stated)	x	-7.3%	x	x	x	x
SMILES	CHX counter	TbPYK inhibitor	Giardia FBPA inh	Sm TGR block	LmPK inh	Shiga toxin inh
Cc1nn(-c2ccccc2)c(Cl)c1/C=N/NC(=O)c1cccnc1	32.5*	-2.2%	4.8%	2.2%	-9.2%	27.2
COc1ccccc1Nc1ccc(Nc2ccccc2OC)nn1	29.2*	-4.1%	0.6%	u	2.6%	175.0*
COc1ccc(CCNC(=O)CN2C(=O)COc3ccc(S(=O)(=O)N4CCCCCC4)cc32)cc1OC	x	-1.8%	x	-2.8%	x	x
Cc1ccc2nc3c(cc(C#N)c(=O)n3-c3nnc(SCc4ccc(F)cc4)s3)c(=O)n2c1	x	-1.7%	x	-13.1%	x	x
COc1ccc(CNc2nc3ccccc3s2)cc1OC	44.7*	4.3%	-3.3%	-21.2%	-1.3%	66.2*
CC(C)CNS(=O)(=O)c1ccc(CCC(=O)Nc2ccc3c(c2)OCCO3)cc1	5.5	-15.2%	1.3%	-13.1%	0.9%	9.2
